Test results reported in ChEMBL document CHEMBL3988442, “University of Dundee, Small-Polar-MMV Screening Library” (2021).
The whole screen tested about 48,000 compounds, of which about 13,000 (27%) showed an effect of 50% or more. The list shows a part of the results.

Each compound was assayed on Wolbachia pipientis (assay: Anti-Wolbachia Cell-Based Screen). Details: 5 µM.
Type: functional
Parameters: scale not given: in the data most compounds retested in dose-response had high values

SMILES | Percent Effect [%]
Oc1nc(N2CCOCC2)nc2c1CCN(Cc1cccc(F)c1)CC2 | 117
CC(C)S(=O)(=O)N1C[C@H]2OC(=O)N(CCc3cccc(Cl)c3)[C@H]2C1 | -13.46
CC(=O)N1CCC(c2cc(C(F)(F)F)n3ccnc3n2)CC1 | 1.424
O=C(N1CCCO1)[C@@]12CCO[C@@H]1CCN(Cc1ccccc1)C2.O=C(O)C(F)(F)F | -18.43
Cc1ccc(N2CCc3c(CN(C)Cc4ccco4)cncc3C2)nn1.Cl.Cl | 99
CC(C)CC(N)C1=N/C(=C2\N=CN=N2)NO1 (centres undefined) | -1.816
COCCN(CCC#N)S(=O)(=O)c1ccc(F)cc1Cl | -17.33
OCCc1cc(CC2(NCc3ccncc3)COC2)no1 | 9.116
CN1CCN(C[C@H]2OC[C@@H]3CCN(C(=O)c4cnccn4)C[C@@H]32)CC1.O=C(O)C(F)(F)F.O=C(O)C(F)(F)F | -7.535
COCCCNC(=O)CN(C)C(=O)c1cc(C)ccc1N(C)C(C)C | -2.233
COCC(=O)N1CCN(Cc2cc(-c3ccncc3)nn2C)CC1 | 92.41
CN(C)Cc1ccnc(C2CN(CCc3ccccc3)CCO2)n1 (centres undefined) | 102.6
CN(Cc1nc(Cc2cccc(C(F)(F)F)c2)no1)CC1CCCCO1 (centres undefined) | 99.9
CNc1ncc(-c2csc(NC(=O)C[C@H]3COCCN3)n2)cn1.Cl | 71.35
COc1ccc(CN2CCc3ncnc(C4CCOC4)c3CC2)cc1.O=C(O)C(F)(F)F (centres undefined) | -16.69
Cc1cc(-c2c[nH]nc2C2CCCCN2C(=O)c2ccccc2)on1 (centres undefined) | 116.8
Cc1nnc2n1CCN(Cc1nc3ccccc3o1)C2 | 13.24
O=C(Cn1c(=O)oc2ccccc21)N1Cc2cnn(CCO)c2C1 | -5.203
COc1cc(N2CCC3(CC2)C(c2ccncc2)CC(=O)N3C)ncn1 (centres undefined) | 16.73
CC(C)[C@H](C)NC1CCN(c2ccc(-c3cscn3)cc2)CC1 | -7.145
CNC(=O)NC(=O)C(C)Nc1ccccc1OCCOC (centres undefined) | -4.777
CC(C)CNC(=O)N1CC[C@@H]2CN(Cc3cccnc3)S(=O)(=O)[C@@H]2CC1.O=C(O)C(F)(F)F | 96.93
O=C(NCc1cccc(N2CCCCC2=O)c1)[C@@H](O)c1ccccc1 | -1.556
CC(C)Oc1cccc(C(=O)C2CCCN(C(=O)c3cncs3)C2)c1 (centres undefined) | 11.61
Cc1ccc(C(C)(O)CNC(=O)c2sccc2Br)o1 (centres undefined) | 16.11

SMILES | Percent Effect [%]
CCc1ccc(C(=O)N2CCCn3nnc(Cn4cccn4)c3C2)cc1 | 1.938
Clc1ccccc1-c1nc(CNC2CCc3ncnn3C2)co1 (centres undefined) | 83.87
CCNC(=O)[C@@H]1CCCN1[C@@H](C(=O)NC)c1ccccc1.Cl | 1.454
CCOc1cccc(CNC2CCCN(Cc3noc(C)n3)C2)c1 (centres undefined) | 100.5
O=C(N1CCCC(n2cncn2)C1)C1(c2cccc(F)c2)CCCC1 (centres undefined) | 112.9
O=C(Nc1cccc(N2CCN(CC3CC3)CC2)c1)C1CCOC1 (centres undefined) | -7.118
CCN1CCc2[nH]cnc2C12CCN(C(=O)CCCn1cncn1)CC2 | 0.07379
Cl.Cl.OC(CN1CCN(Cc2cc(F)ccc2F)CC1)C1CC1 (centres undefined) | -0.1352
O=C(c1ccsc1)N1CC(C(=O)N2CCOCC2)C2(CCOCC2)C1 (centres undefined) | -0.6494
Cc1ncc2c(n1)CN(CC(O)COc1ccc(C#N)cc1)CC2 (centres undefined) | -6.644
CC(=O)NCc1nc(CCOc2ccc(Cl)cc2)no1 | -0.6631
CCN(CC)C(=O)[C@@H]1C[C@@H](N)CN1c1nc(N(C)C)nc(C)c1C | 7.659
Cc1ccc(C(=O)N2CCC(c3nccn3Cc3ccncc3)CC2)s1 | -4.938
CCCc1cc(N2CCC(NCC3(O)CCCCC3)CC2)nc(C)n1 | -11.13
COCCn1/c(=N\C(=O)CN(C)S(C)(=O)=O)sc2cc(C)ccc21 | -2.711
NC(=O)C1(CCCc2ccccn2)CCCN(CCO)C1 (centres undefined) | 112.7
COc1ccc2c(c1)nc1n2[C@@H](CNCc2ncccc2C)COC1 | -5.483
O=C(O)c1nc(SCc2ccc(F)cc2)ncc1Br | 202.4
O=C(O)C(F)(F)F.O=C(O)C(F)(F)F.O=C(c1ccco1)N1CC[C@@H](N2CCOCC2)[C@@H]1Cc1ccncc1 | 0.4302
CCc1nccn1CCC(=O)N1CC(=O)N(c2ccccc2C)CC1C (centres undefined) | -5.04
CCCc1nnc(NC(=O)N2CCCC2c2ccncc2)s1 (centres undefined) | 3.484
CC(=O)NCC1CCN(C(=O)c2csc(-c3ccc(C)cc3C)n2)CC1 | -1.979
Cc1cnn(CC2CCCCN2Cc2noc(C3CC3)n2)c1 (centres undefined) | 11.5
CN(CC(=O)Nc1nc2c(s1)CCCCCC2)C(=O)c1ccco1 | -14.29
